Data: paper PMC4336329 (PLoS ONE, 2015)
About 14,000 (4.5%) of roughly 310,000 compounds showed an effect of 50% or more. Effects have a minus sign here. The sample holds strong results, similar compounds and a random draw of the others, so the mix is not that of the screen.

target: human ether-à-go-go-related gene (hERG) potassium channel (human, UniProt Q12809); test: primary screen, population patch clamp on CHO cells stably expressing hERG; higher = less effect of the substance
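Further: peak tail current of the secondary pulse compared with the same well before compound.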

Sequence of human ether-à-go-go-related gene (hERG) potassium channel (Q12809 whole entry, looked up): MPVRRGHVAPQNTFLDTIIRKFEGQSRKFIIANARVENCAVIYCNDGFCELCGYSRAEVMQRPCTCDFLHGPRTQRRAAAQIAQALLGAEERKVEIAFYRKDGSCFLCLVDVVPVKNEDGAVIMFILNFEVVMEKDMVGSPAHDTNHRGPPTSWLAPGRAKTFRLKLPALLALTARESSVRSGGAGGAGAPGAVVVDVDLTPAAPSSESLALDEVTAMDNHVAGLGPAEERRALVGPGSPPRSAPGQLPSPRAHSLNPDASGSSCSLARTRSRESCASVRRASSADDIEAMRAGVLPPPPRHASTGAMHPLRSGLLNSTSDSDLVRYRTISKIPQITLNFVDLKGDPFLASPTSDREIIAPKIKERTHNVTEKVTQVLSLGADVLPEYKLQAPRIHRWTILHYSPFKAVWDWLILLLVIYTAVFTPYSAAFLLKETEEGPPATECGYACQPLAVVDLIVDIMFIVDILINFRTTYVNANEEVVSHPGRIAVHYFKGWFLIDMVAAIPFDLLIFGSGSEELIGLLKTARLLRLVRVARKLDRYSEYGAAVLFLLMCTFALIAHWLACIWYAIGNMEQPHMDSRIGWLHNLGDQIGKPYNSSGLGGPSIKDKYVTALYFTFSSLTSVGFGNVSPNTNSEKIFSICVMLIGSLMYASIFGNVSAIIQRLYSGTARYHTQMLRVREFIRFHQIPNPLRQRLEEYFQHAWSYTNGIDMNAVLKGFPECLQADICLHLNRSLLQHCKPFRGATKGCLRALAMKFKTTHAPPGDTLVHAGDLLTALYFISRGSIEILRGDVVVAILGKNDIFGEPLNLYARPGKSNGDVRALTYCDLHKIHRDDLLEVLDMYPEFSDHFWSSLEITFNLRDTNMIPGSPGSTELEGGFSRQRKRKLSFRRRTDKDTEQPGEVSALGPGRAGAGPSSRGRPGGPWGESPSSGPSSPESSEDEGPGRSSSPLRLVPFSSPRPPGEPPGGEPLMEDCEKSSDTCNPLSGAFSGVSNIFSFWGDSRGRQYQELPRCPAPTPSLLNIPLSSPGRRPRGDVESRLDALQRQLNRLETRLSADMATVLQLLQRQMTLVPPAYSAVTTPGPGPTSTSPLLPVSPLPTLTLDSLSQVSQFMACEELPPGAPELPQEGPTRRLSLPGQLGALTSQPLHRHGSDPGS

| SMILES | hERG current change (%, negative = inhibition) at 10uM [%] |
| --- | --- |
| CC1=CCC2C(=O)N(CCc3c[nH]c4ccccc34)C(=O)C2C1 (stereo not shown) | -9.31 |
| O=C(c1ccc2c3c(cccc13)CC2)C1CCCN(Cc2ncc[nH]2)C1 (stereo not shown) | -55.7 |
| O=C(NCCc1c[nH]c2ccccc12)C1CCN(S(=O)(=O)c2ccccc2)CC1 | -17.1 |
| Cn1c(Cc2ccccc2)nnc1SCc1nc2ccccc2c(=O)[nH]1 | -1.69 |
| O=C(NCc1cccs1)c1ccccc1[N+](=O)[O-] | -11.4 |
| COc1ccc(CCN(C)C2CCCN(S(=O)(=O)c3ccccc3F)C2)cc1OC (stereo not shown) | -64.3 |
| CC(C)(C)c1ccc(C(=O)c2c[nH]c(C(=O)NCCc3ccccn3)c2)cc1 | 15.1 |
| O=C(c1ccco1)N1CCN(c2ccc([N+](=O)[O-])cc2Cl)CC1 | -71.4 |
| COc1ccc(NS(=O)(=O)c2cccc(NC(=O)C3=NN(c4ccccc4)C(=O)CC3)c2)cc1 | -35.1 |
| O=C(Nc1ccccc1N1CCN(C(=O)c2ccccc2)CC1)c1cc(Br)ccc1Cl | -55.6 |
| COc1ccc(NC(=O)CN(C)C(=O)c2cn(-c3ccccc3)nc2-c2ccc(Cl)cc2)cc1 | 12.1 |
| CCOC(=O)c1ccc(NC(=O)CSc2nnc(-c3cccs3)n2CC)cc1 | 5.69 |
| Fc1ccc2[nH]c3c(N4CCN(C5CCCCC5)CC4)ncnc3c2c1 | -46.7 |
| C/C(=N\Nc1ccc(C)c(Cl)c1)c1ccncc1 | 24.8 |
| O=C(NC1CC2CCCC(C1)N2C(=O)Nc1ccccc1)C1CC1 (stereo not shown) | 6.44 |
| O=C(NC1CCN(C(=O)c2cccs2)CC1)c1ccccc1 | -19.3 |
| C=CCn1cc(C(=O)c2cc(Br)ccc2O)cc(C#N)c1=O | -17.5 |
| C=Cn1ccnc1P(=S)(c1ccc(N(C)C)cc1)c1nccn1C=C | 3.93 |
| O=C(NCc1ccccn1)c1ccccc1OCc1ccc(Cl)cc1Cl | -1.04 |
| Cl.O=C(CCN1CCc2ccccc2C(c2ccccc2)C1)c1ccc2c(c1)OCCO2 (stereo not shown) | -0.525 |
| Cc1ccc(C(=O)Nc2cnc3ccccn3c2=O)cc1 | -17.2 |

| SMILES | hERG current change (%, negative = inhibition) at 10uM [%] |
| --- | --- |
| Cn1c(=O)n(CC(N)=O)c(=O)c2c1nc1n2CCCN1Cc1ccccc1 | 14.8 |
| COc1cccc(Cn2nc(C(=O)O)c3ccccc3c2=O)c1 | 9.63 |
| CC(C)=CCN1CCN(Cc2nc(-c3ccccc3)cs2)CC1CCO (stereo not shown) | -60.4 |
| CCCCn1c(=N)n(CC(O)COc2cccc(C)c2)c2ccccc21.Cl (stereo not shown) | -72.6 |
| O=C(OCC(=O)N1CCN(C(=O)c2ccco2)CC1)c1cc(S(=O)(=O)Nc2ccc(Cl)cc2)ccc1O | -64.6 |
| Cc1[nH]c2ccccc2c1C(=O)COC(=O)c1ccc[n+]([O-])c1 | 0.499 |
| Cc1ccc(-c2ccc(CCC(=O)O)o2)cc1 | 14.5 |
| Cc1nc(C)c(C(=O)C2=C(O)C(=O)N(CCN3CCOCC3)C2c2cccs2)s1 (stereo not shown) | 5.12 |
| Cc1nnc(SCC(=O)Nc2cc(S(C)(=O)=O)ccc2Cl)n1Cc1ccccc1 | 6.22 |
| Cc1ccccc1OCC(O)CN1CCN(CC(O)COc2ccccc2C)CC1 (stereo not shown) | -81.6 |
| Cc1nn(CC(=O)NC2(C#N)CCCCC2)c(C)c1[N+](=O)[O-] | 3.09 |
| Cn1c(OCc2cccnc2)nc2c1c(=O)n(Cc1ccccc1)c(=O)n2C | -56.1 |
| COc1ccccc1N1CCN(C(=O)c2cc(-c3cccs3)on2)CC1 | -22.7 |
| Cc1ccc(-c2cc3nc(-c4ccc(Br)cc4)cc(N)n3n2)cc1 | -8.51 |
| Cc1ccc(CC(=O)NCCC(=O)O)cc1 | 16.9 |
| Cc1sc(NC(=O)c2ccccc2F)c(CN2CCCCC2C)c1C (stereo not shown) | -7.58 |
| CCOC(=O)c1c(NC(=O)CCS(=O)(=O)c2ccccc2)sc2c1CCN(C(C)C)C2.Cl | -72.4 |
| CCN1C(=O)c2cccc3c(S(=O)(=O)N4CCC(C)CC4)ccc1c23 | -16.8 |
| O=C(/C=C/c1ccco1)Nc1ccc(Oc2ccccc2)cc1 | -5.74 |
| CCOC(=O)C1(Cc2ccccc2)CCCN(Cc2ccc(OCCO)cc2)C1 (stereo not shown) | -1.04 |
| Cn1c(=O)c2c(SC3CCCC3)nc(C3CC3)nc2n(C)c1=O | 18.8 |

| SMILES | hERG current change (%, negative = inhibition) at 10uM [%] |
| --- | --- |
| Cc1ccccc1N1CCN(C2CCCN(C(=O)CCN3CCCO3)C2)CC1 (stereo not shown) | -0.397 |
| CN(c1ccccc1)c1ccc(/C=C(\CCC(=O)O)c2nc3ccccc3s2)cc1[N+](=O)[O-] | 44.6 |
| Cc1ccc(S(=O)(=O)N2CCN(C(=O)CCOc3cc(C)ccc3C)CC2)cc1 | -32.8 |
| O=c1oc2c3c4c(cc2c2c1CCC2)OCCN4CCC3 | -0.13 |
| COc1ccc(CCC(C)NCc2ccccc2OC)cc1 (stereo not shown) | -40.4 |
| COc1ccc(N2CCN(CC(O)COc3ccc(C)c(C)c3)CC2)cc1.Cl (stereo not shown) | -43.7 |
| COc1ccc2nc(-c3ccccc3)[nH]c2c1 | -1.4 |
| NC(=O)CSc1nccn1Cc1ccc(Cl)cc1 | 19.1 |
| C/C(CC(=O)Nc1ccccc1)=N\NC(=O)COc1ccc(C)cc1Br | 2.14 |
| CCNC(=O)O/N=C(\C)c1sc(-c2ccccc2)nc1C | -11.2 |
| CCOC(=O)c1cc2c(=O)n3ccccc3nc2n(CC2CCCO2)c1=NC(C)=O (stereo not shown) | -1.13 |
| Cc1cnc(NC(=O)C(C)N2CCN(C)CC2)s1.O=C(O)C(=O)O (stereo not shown) | 20.7 |
| Cc1nc2c3cc(F)ccc3n(Cc3ccccc3F)c2s1 | -5.77 |
| COc1ccc(C(=O)C[n+]2cccc(C)c2)cc1.[Br-] | 13 |
| Cn1c(=O)c2nc(-c3ccccc3)oc2c2ccccc21 | -1.46 |
| CCOc1ccc(CN2CCC(C(=O)Nc3cccc(-c4ccn[nH]4)c3)CC2)cc1Cl | -62.3 |
| CCCCS(=O)CC(COc1ccc(Cl)cc1)OC(=O)c1ccccc1 (stereo not shown) | -56.3 |
| CCC(C(=O)NCc1ccco1)n1nc(C)c2c(C)n(-c3ccc(C)cc3)nc2c1=O (stereo not shown) | -58.9 |
| COc1ccc(C2N(C(=O)C(F)(F)F)C(C)CN2S(=O)(=O)c2ccc(C)cc2)cc1 (stereo not shown) | 11.2 |
